# In PubChem BioAssay (NCI):
# About 83,000 compounds went through this panel and 20% of them were active in at least one assay; those are over-represented in the sample as a whole.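 Step 1: grow cells in 96-well plates. Step 2: add test compound at a single concentration. Step 3: incubate 48 h. Step 4: record percent growth.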 Values without a mark were called inactive. Calls of active or inactive are those of the source. Rule for the calls: active = growth percent below 10; inactive = the rest.
# What was measured:
# Assay in all cases: NCI-60 one-dose screen, 48 h (100 = growth as untreated, 0 = no growth, -100 = all killed)
# [1] = tested on: NCI-H23 lung; conditions: 10 µM unless noted
# [2] = tested on: NCI-H226 lung; conditions: 10 µM unless noted
# [3] = tested on: NCI-H322M lung; conditions: 10 µM unless noted
# [4] = tested on: HOP-62 NSCLC; conditions: 10 µM unless noted
# [5] = tested on: NCI-H460 lung; conditions: 10 µM unless noted
# [6] = tested on: HOP-92 NSCLC; conditions: 10 µM unless noted
# [7] = tested on: NCI-H522 lung; conditions: 10 µM unless noted
# [8] = tested on: A549/ATCC NSCLC; conditions: 10 µM unless noted
# [9] = tested on: 786-0 renal; conditions: 10 µM unless noted
# [10] = tested on: COLO 205 colon; conditions: 10 µM unless noted
# [11] = tested on: DU-145 prostate; conditions: 10 µM unless noted
# [12] = tested on: K-562 leukemia; conditions: 10 µM unless noted
# [13] = tested on: MALME-3M melanoma; conditions: 10 µM unless noted
# [14] = tested on: MDA-MB-231 breast; conditions: 10 µM unless noted
# [15] = tested on: RXF 393 renal; conditions: 10 µM unless noted
# [16] = tested on: SF-268 CNS; conditions: 10 µM unless noted
# [17] = tested on: SF-295 CNS; conditions: 10 µM unless noted
# [18] = tested on: SF-539 CNS; conditions: 10 µM unless noted
# [19] = tested on: UACC-257 melanoma; conditions: 10 µM
# [20] = tested on: M14 melanoma; conditions: 10 µM unless noted
SMILES,growth [1],growth [2],growth [3],growth [4],growth [5],growth [6],growth [7],growth [8],growth [9],growth [10],growth [11],growth [12],growth [13],growth [14],growth [15],growth [16],growth [17],growth [18],growth [19],growth [20]
CC(C)(C)OC(=O)N1CCN(S(=O)(=O)/N=C2\NC(=O)NC2=C(Cl)Cl)CC1,91.8%,105%,98.9%,105%,101%,108%,-52.4% (active),103%,101%,86.3%,101%,12.6%,80.7%,80.7%,70.8%,97%,102%,99.1%,96.1%,103%
Cc1ccc(Nc2ncnc3c2c(C)nn3-c2ccc([N+](=O)[O-])cc2)cc1,77.3%,8.18% (active),88.5%,60.3%,30.7%,111%,74.8%,45.1%,86.9%,72.2%,89.4%,69.1%,84.7%,80.8%,60.8%,79.1%,69.7%,74.4%,93.3%,80.6%
CN(C)C(=O)c1ccccc1-n1cnc2ccccc2c1=O,99.3%,102%,98.5%,112%,101%,117%,101%,99.2%,101%,109%,105%,108%,103%,100%,107%,94.6%,103%,95.5%,98.5%,101%
COc1cc2oc(-c3cccc(NC(=O)c4cc(NC(=O)[C@H](C)N)ccc4Cl)c3)cc(=O)c2c(OC)c1OC,91.5%,86%,104%,105%,99.8%,17.2%,94.9%,96.3%,91.7%,101%,95.2%,78.8%,111%,82.4%,84.8%,92.2%,92.3%,91.1%,129%,115%
CCOP(=O)(OCC)OC[C@]12CCC(C)(C)C[C@H]1C1=CC[C@@H]3[C@@]4(C)C/C(=C\c5cccnc5)[C@H](OP(=O)(OCC)OCC)C(C)(C)[C@@H]4CC[C@@]3(C)[C@]1(C)CC2,18.3%,34.2%,61.1%,36.8%,10.8%,-1.51% (active),19.8%,16.3%,36.2%,-5.36% (active),30.7%,9.94% (active),19.5%,44.8%,58%,46.1%,26.7%,37%,23.7%,34.6%
Cc1cc(C(=O)Nc2ccc(SC#N)cc2)c(C)o1,89.5%,77.7%,96.2%,63.9%,82.4%,110%,49.8%,82.4%,88.2%,106%,104%,93.3%,107%,92.4%,66.5%,66.6%,92.4%,98.8%,111%,101%
O=C1Nc2cc(OC(F)(F)F)ccc2Oc2ccc(-c3ccnc(N4CC[C@H](O)C4)c3)cc21,27.6%,-8.84% (active),55.1%,25.3%,-47.1% (active),45.7%,-28% (active),0.655% (active),6.88% (active),-42% (active),-39.1% (active),5.41% (active),39.4%,17.2%,-10% (active),19.1%,3.93% (active),-28.7% (active),72%,-1.7% (active)
NS(=O)(=O)Oc1ccc2nc(Nc3ccc(F)c(F)c3)ccc2c1,96.3%,90.5%,92.9%,99.4%,98.1%,115%,91.4%,79.6%,89.6%,93.8%,92.9%,67.6%,102%,94.3%,96.7%,88.1%,82.8%,89.9%,104%,87.9%
CC(=O)Nc1ccc(NC(=O)Nc2cccc(-c3nc(-c4ccc(NC(=O)c5cccnc5)cc4Cl)no3)c2)cc1C(F)(F)F,-63.3% (active),-55.2% (active),-34.2% (active),-58.1% (active),-64.9% (active),-65.6% (active),-46.3% (active),-1.13% (active),-35.6% (active),-53.1% (active),-13.9% (active),-1.38% (active),-84.9% (active),-60.3% (active),-79.5% (active),-33.1% (active),-69.6% (active),-87.6% (active),-43.7% (active),-58.7% (active)
CC(=O)c1sc(Nc2cccc(Nc3nc(C)c(C)s3)c2)nc1C,63.2%,65.4%,61.7%,77.8%,45.6%,63.6%,46.2%,65.8%,55.7%,77.7%,45.4%,40.9%,69.8%,80.7%,47%,71.1%,86.5%,72.2%,88.7%,51.3%
C(=C(\C1=NCCN1)n1cnc2ccccc21)/c1ccc2ccccc2c1,65.4%,62.6%,73.2%,79.4%,86.5%,-2.7% (active),14.7%,86%,74.6%,77.1%,68.7%,25.4%,79.2%,62.5%,-14.1% (active),81.8%,77.7%,82%,82.3%,61.7%
COc1cc(-c2noc(C[C@@H](NC(=O)OCc3ccccc3)C(C)C)n2)cc(OC)c1OC,96.9%,101%,92.3%,94.4%,102%,88.3%,92.1%,100%,101%,117%,108%,94.4%,94.4%,92.1%,102%,97.5%,105%,102%,98.5%,100%
Oc1ccc(CSc2nnc(-c3ccc(Br)cc3)n2-c2ccccc2)c2cccnc12,38.2%,44.7%,52.4%,16.1%,7.57% (active),31.9%,28.5%,26.3%,43.2%,99.6%,39.2%,15.8%,52%,59.2%,71.5%,32.7%,6.74% (active),16.8%,25.2%,30.1%
